Bioassay records from PubChem.
CYP2C9 inhib: blockers of cytochrome P450 2C9 activity – biochemical, luminescence, ADME assay, primary screen; P11712; CYP2C9 Supersomes, luciferin-H conversion; inhibition, % at 5 µM; 96,000 compounds, 20% hits;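 active = blocking of liver enzyme CYP2C9 beyond about 50% at 5 µM, limit read from the data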
Target sequence (P11712 whole entry, looked up): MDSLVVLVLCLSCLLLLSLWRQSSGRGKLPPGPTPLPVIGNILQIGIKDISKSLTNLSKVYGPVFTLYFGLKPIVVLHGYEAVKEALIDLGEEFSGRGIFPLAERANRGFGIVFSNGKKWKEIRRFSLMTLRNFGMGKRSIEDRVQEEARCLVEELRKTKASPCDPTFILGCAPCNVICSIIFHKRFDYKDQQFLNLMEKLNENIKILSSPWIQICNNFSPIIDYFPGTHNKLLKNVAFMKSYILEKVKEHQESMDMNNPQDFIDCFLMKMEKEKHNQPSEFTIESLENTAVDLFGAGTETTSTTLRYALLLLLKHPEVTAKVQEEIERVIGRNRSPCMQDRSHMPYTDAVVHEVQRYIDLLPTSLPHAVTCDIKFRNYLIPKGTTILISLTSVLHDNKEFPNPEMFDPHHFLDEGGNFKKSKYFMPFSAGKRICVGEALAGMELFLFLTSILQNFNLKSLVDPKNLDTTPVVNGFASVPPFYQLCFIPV
sEH inh: soluble epoxide hydrolase inhibitors, primary screen, biochemical, human sEH | recombinant human sEH enzymatic activity assay | inhibition, % at 2 µM | 91,000 compounds, 0.34% hits | AID 707, 2007; in the data active = inhibition above about 80%
CYP2C19 inhib: blockers of cytochrome P450 2C19 activity – biochemical, luminescence, ADME assay, primary screen | AID 778, 2007 | CYP2C19 Supersomes, luciferin-H EGE luminescence, 30 min | inhibition, % at 5 µM | P33261 | 96,000 compounds, 21% hits;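 active = CYP2C19 inhibition above a set limit at 5 µM in the primary screen, cut at about 50% in these data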
sEH activator: soluble epoxide hydrolase activators, primary screen, biochemical, human sEH; 91,000 compounds, 0.04% hits; activation, % at 2 µM; purified human sEH enzymatic activity, activator screen; AID 717, 2007; in the data active = activation above about 37%
CYP2C19 activ: human CYP2C19 activators, primary screen, biochemical, luminescence | Cytochrome P450 2C19 (Homo sapiens), P33261 | recombinant CYP2C19, luciferin-H EGE luminescence; active compounds read high; 0 = fully inhibited enzyme, 1 = untreated enzyme | activation factor at 5 µM | 96,000 tested, under 10 active;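 active = activation factor of at least 2 at 5 µM in the primary screen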
CYP2C9 act: human CYP2C9 activators, primary screen, biochemical, luminescence; recombinant CYP2C9, luciferin-H conversion; active compounds read high; factor 1 = untreated enzyme, 0 = blocked; activation factor at 5 µM; 96,000 compounds, 1.4% hits; AID 1024, 2008;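 active = activation factor of 2 or more for CYP2C9 at a 5 µM dose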
Numbers stand for hits; – = inactive; · = not tested or not shown. In the library only some 27% were active in any assay of this set; here they are far more common.

SMILES | CYP2C9 inhib | sEH inh | CYP2C19 inhib | sEH activator | CYP2C19 activ | CYP2C9 act
COc1ccc(-c2nnc(CSc3nc4ccccc4c(=O)n3C)o2)cc1OC | 86 | – | 80 | – | – | –
CCN(CC)C(=O)Cn1cnc([N+](=O)[O-])n1 | – | – | – | – | – | –
CCCCNC(=S)Nc1ccccc1F | – | – | – | – | – | –
COc1ccccc1CC(=O)N(CCC#N)CCC#N | · | – | · | – | · | ·
O=C(/C=C/c1ccc(Cl)cc1)NCCSc1ccccc1 | – | – | – | – | – | –
Cc1ccccc1-n1c(SCc2c(C)noc2C)nnc1-c1ccncc1 | 51 | – | 78 | – | – | –
Cc1ccc(S(=O)(=O)N/N=C/c2ccc(OCC(=O)Nc3ccccc3Cl)cc2)cc1 | 84 | – | – | – | – | –
COc1ccc(N2C(N)=C(C#N)C(c3cccnc3)C3=C2CC(C)(C)CC3=O)cc1 (stereo unspecified) | 55.9 | – | – | – | – | –
CC1=C(C(=O)OCC2CCCO2)C(c2ccc(O)cc2)NC(=O)N1 (stereo unspecified) | – | · | – | · | – | –
CCCCCCSc1nc(O)c(C2OC(=O)c3c2ccc(OC)c3OC)c(=O)n1-c1ccccc1 (stereo unspecified) | – | – | – | – | – | –
Cc1ccc(CNc2ncc(-c3ccc4c(c3)OCO4)n2C)cc1 | 74.4 | – | 68.6 | – | – | –
Cc1sc(NC(=O)c2ccco2)c(C(c2cccnc2)N2CCN(C)CC2)c1C (stereo unspecified) | – | · | – | · | – | –
O=C(NC(Cc1ccccc1)C(=O)OCC(=O)N1CCc2ccccc21)c1ccco1 (stereo unspecified) | – | · | – | · | – | –
COc1cccc(-c2csc(NC(=O)C3CC3)n2)c1 | – | – | – | – | – | –
O=S(=O)(NCCc1ccncc1)c1ccc(S(=O)(=O)N2CCCCCC2)cc1 | 92 | – | 99 | – | – | –
O=C(O)C1CC(=O)N(Cc2ccccc2)C1 (stereo unspecified) | – | – | – | – | – | –
Nc1nc(SCC(=O)N2CCCc3ccccc32)n(-c2ccccc2)n1 | – | – | 74.6 | – | – | –
Cc1cccc(OCc2nnc(SCC(=O)Nc3sc(C)c(C)c3C#N)n2C)c1 | – | – | – | – | – | –
Cc1nc(CCNC(=O)COc2ccccc2)cs1 | – | – | – | – | – | –
CC(=O)N(C)c1ccc(NS(=O)(=O)Cc2ccccc2)cc1 | – | – | – | – | – | –
O=C1CC(c2ccccc2)CC(O)=C1C=NCc1ccccc1 (stereo unspecified) | – | – | – | – | – | –
CCCNC(=O)Nc1nccs1 | – | – | – | – | – | –
O=C1CC(NCc2ccc3c(c2)OCO3)C(=O)N1Cc1ccc2c(c1)OCO2 (stereo unspecified) | – | – | – | – | – | –
COc1ccc(C)cc1N(CC(=O)O)S(=O)(=O)c1ccc(C)cc1 | – | – | – | – | – | –
O=C1OC(c2ccc(Cl)cc2)/C(=C(/O)c2ccccc2)C1=O (stereo unspecified) | 53.2 | – | – | – | – | –
SMILES | CYP2C9 inhib | sEH inh | CYP2C19 inhib | sEH activator | CYP2C19 activ | CYP2C9 act
CCOc1ccc(C(=O)NC(=S)N(Cc2ccccc2)Cc2ccccc2)cc1 | 53 | – | – | – | – | –
Cc1cc2c(=O)n(Cc3ccco3)c(SCC(=O)N3CCCc4ccccc43)nc2s1 | 90 | – | – | – | – | –
N#Cc1ccccc1Sc1ccccc1C(=O)Nc1ccccc1 | – | – | 51.7 | – | – | –
N#CC(c1nc2ccccc2nc1N1CCCC1)S(=O)(=O)c1ccccc1 (stereo unspecified) | – | · | – | · | – | –
COc1ccc(CCSc2nnc(C3CCCCC3)n2N)cc1 | 51.9 | – | 57.5 | – | – | –
COc1cc(C2Nc3ccccc3C(=O)N2c2ccc3c(c2)OCCO3)ccc1OCC(C)C (stereo unspecified) | 99 | – | 70 | – | – | –
COc1ccc(C2C=C(c3cccs3)Nc3nc(CCCO)nn32)cc1 (stereo unspecified) | – | – | – | – | – | –
